Active and inactive are the calls of the source. How the source made its calls: active means hit-call score of the fitted dose curve at least 0.9, where 1 is the maximum; inactive means score below 0.9.

A short description of the assay: APR_HepG2_MitoticArrest_24hr: Apredica 24-hour HepG2 Assay for Mitotic Arrest (AID 2282910). The note with it: high-content imaging, actives raise or lower the signal. The protocol:
APR_HepG2_24hr is a cell-based, multiplexed-readout assay that uses HepG2, a human liver cell line, with measurements taken at 24 hours after chemical dosing in a 384-well plate.APR_HepG2_MitoticArrest_24hr is one of 10 assay component(s) measured or calculated from the APR_HepG2_24hr assay. It is designed to make measurements of cell phenotype, a form of morphology reporter, as detected with fluorescence intensity signals by HCS Fluorescent Imaging technology.Data from the assay component APR_HepG2_MitoticArrest_24hr was analyzed into 1 assay endpoint. This assay endpoint, APR_HepG2_MitoticArrest_24hr, was analyzed with bidirectional fitting relative to DMSO as the negative control and baseline of activity. Using a type of morphology reporter, measures of protein for gain or loss-of-signal activity can be used to understand the signaling at the pathway-level as they relate to the gene . Furthermore, this assay endpoint can be referred to as a primary readout, because this assay has produced multiple assay endpoints where this one serves a signaling function. To generalize the intended target to other relatable targets, this assay endpoint is annotated to the cell cycle intended target family, where the subfamily is arrest.
Cells were treated with dimethyl sulfoxide (DMSO) as a solvent control at a final concentration of 0.5% v/v or with compounds in DMSO with a resulting final DMSO concentration of 0.5% v/v. Compound treatment was done at concentrations of 0.39, 0.78, 1.56, 3.12, 6.24, 12.5, 25, 50, 100, and 200 uM in duplicate on each plate. Cells were treated with compounds for 1, 24, or 72 hr. Carbonyl […] m-chloro-phenylhydrazone (CCCP) and taxol were used as positive controls for mitochondrial function and cytoskeletal stability, respectively; DMSO served as the negative control for this experiment. Cells were fixed by the direct addition of 50 uL formaldehyde in Hank's Balanced Salt Solution (HBSS) to a final concentration of 3.7%. After incubation in the fixation medium for 30 min at room temperature (293-298 K), cells were rinsed twice with HBSS and treated with cell permeabilization buffer (16 uL of 0.5% Triton X-100) for 10 min at room temperature (293-298 K) before labeling. For mitochondrial membrane potential and mitochondrial measurements, pre-fixed cells were incubated with 50 uL of MitoTracker Red CMXRos (Invitrogen) at a concentration of 250 nM for 30 min before fixation. In the remaining cases, post-fixed cells were labeled by incubation with a multiplexed mixture of primary antibodies in HBSS for 60 min at room temperature (293-298 K) to detect immunoreactivity of c-Jun (1:500), phospho-histone H3 (1:100), phospho-histone H2A.x (1:200), p53 (1:400), alpha-tubulin (1:200) and Hoechst 33342 (2 ug/mL). Cells were labeled for multiplexed imaging on two separate plates: a) Hoechst 33342, MitoTracker Red, phospho-histone H3, and alpha-tubulin, and b) Hoechst 33342, phospho-histone H2A.x, and c-Jun. A final rinse with HBSS (50 uL) was performed before analysis. The primary and secondary antibodies for the proteins were phospho-histone H3 (rabbit anti-phospho-histone H3 and FITC-donkey anti-rabbit IgG), phospho-histone H2A.x (mouse anti-phospho-histone H2A.x and FITC-donkey anti-mouse IgG), c-Jun (rabbit anti-phospho-c-Jun and Cy3-donkey anti-rabbit IgG), p53 (sheep anti-p53 and Cy5-donkey anti-sheep IgG), alpha-tubulin (mouse anti-alpha-tubulin and Cy5-donkey anti-mouse IgG). These antibodies are available as the CellCiphr HepG2 assay kit (Millipore).Digital images of each well were captured using a Cellomics ArrayScan VTI (Thermo Scientific Cellomics) (0.8 NA objective, 0.63x optical coupler, and XF-93 filter set) at 20x magnification. The images were acquired using the autofocus feature of the ArrayScan instrument, which entails the following steps. First, the camera focuses on channel 1 (Hoechst 33342), where nuclei are identified. Second, a Z offset of 1 um is used for capturing mitochondria (MitoTracker Red). […]
Consider `CC1(C)C(=O)NC(=O)N1CO`, for which the molecule was classed as inactive. Regarding `CN(C)CCCN1c2ccccc2Sc2ccc(Cl)cc21`, the AC50 was 19.7 µM (active). On to `CCCCc1nc2cccnc2n1Cc1ccc(-c2ccccc2-c2nnn[nH]2)cc1`, for which the call was inactive.

Regarding `O=C1NC(=O)C(c2ccccc2)(c2ccccc2)N1`, the molecule was called inactive.

In the case of `NC(=Nc1ccccc1)Nc1ccccc1`, the concentration at half-maximal activity (AC50) was 21.7 µM (active).

With `COC(=O)[C@H]1[C@H]2C[C@@H]3c4[nH]c5cc(OC)ccc5c4CCN3C[C@H]2C[C@@H](OC(=O)c2cc(OC)c(OC)c(OC)c2)[C@@H]1OC`, the half-maximal activity concentration (AC50) is 31.1 µM (active).

Turning to `Cn1cnc2c1c(=O)[nH]c(=O)n2C`, the molecule was classed as inactive. The same measure, in the same setting: in the case of `CCCCC(CC)CO` (stereo not given) it was “inactive”. Consider `O=C(O)CC(O)(CC(=O)O)C(=O)O`, for which the call was inactive.

Consider `Cc1cc(SC2=C(O)C[C@@](CCc3ccc(N)cc3)(C(C)C)OC2=O)c(C(C)(C)C)cc1CO`, for which the call was inactive. The same measure, in the same setting: under `O=C(O)c1[nH]n(-c2ccc(S(=O)(=O)O)cc2)c(=O)c1N=Nc1ccc(S(=O)(=O)O)cc1` stands “inactive”; under `Cc1c(C)c2c(c(C)c1O)CCC(C)(COc1ccc(CC3SC(=O)NC3=O)cc1)O2` (stereo not given), “inactive”.

Regarding `O=C(N[C@@H](c1ccccc1)[C@@H]1CCCCN1)c1cccc(C(F)(F)F)c1Cl`, the AC50 was 12.6 µM (active). Take `O=C1CCCCC1`: the result was inactive. Turning to `CO[C@@H]1COCC[C@@H]1N[C@@H]1CC[C@@](C(=O)N2CCc3ncc(C(F)(F)F)cc3C2)(C(C)C)C1`, the molecule was called inactive. Take `CC(=O)O`: the AC50 is 126 µM (active). Turning to `CCOCCOCCO`, the call was inactive. As to `COc1ccc(OC(F)(F)F)cc1CN[C@H]1CCCN[C@H]1c1ccccc1`, the AC50 was 39.5 µM (active).

For the molecule `O=C(NS(=O)(=O)/C=C/c1cccs1)c1ccc(F)cc1Br`, the call was inactive. In the case of `CC(C)OC(=O)C(C)(C)Oc1ccc(C(=O)c2ccc(Cl)cc2)cc1`, the outcome was inactive. Regarding `O=NO`, the result was inactive.

On to `O=Cc1ccccc1C=O`, for which the call was inactive.

For `CC(=O)OC1CC(C)OC(C)O1` (stereo not given), the outcome was inactive. `CCCC[C@H]1CN(CC2CCOCC2)C(=O)OC12CCN(C1(C)CCN(C(=O)c3c(C)ncnc3C)CC1)CC2`: the molecule was called inactive. Consider `CCCCC(CC)COC(=O)CCCCCCCC(=O)OCC(CC)CCCC` (stereo not given), for which the call was inactive.

For `NC1CCCCC1`, the molecule was classed as inactive. In the case of `Cc1ccc(C(C)(C)C)c(O)c1`, the AC50 is 106 µM (active). As to `CCCCCCCCCCCCCCCCO`, the result was inactive. In the case of `C/C=C/C=C/C(=O)O`, the outcome was inactive.

Regarding `CCCCCCCC(=O)OC`, the result was inactive. Take `CCCCCCCCCC[N+](C)(C)[O-]`: the molecule was called inactive. Still for that read-out and setting: in the case of `CC(C)c1cccc(C(C)C)c1NC(=O)NS(=O)(=O)c1cc(C(C)(C)O)co1` it was “inactive”. As for `CSc1ccc(Oc2ccc(S(N)(=O)=O)cc2CN(C)C)cc1C`, the AC50 is 88.9 µM (active). The same measure, in the same setting: in the case of `CCC(C)N(C)C(=O)c1cc2ccccc2c(-c2ccccc2Cl)n1` (stereo not given) it was 66.8 µM (active). Take `Nc1nc(Cl)nc2c1ncn2[C@H]1C[C@H](O)[C@@H](CO)O1`: the molecule was classed as inactive. On the same count and under the same terms, under `OCC(O)CO` stands “inactive”; under `CC(=O)[C@@]1(O)CC[C@H]2[C@@H]3CCC4=CC(=O)CC[C@]4(C)[C@H]3CC[C@@]21C`, “inactive”. Regarding `CN(C)C(=O)NC1(c2ccccc2)CCN(CC[C@@]2(c3ccc(F)c(F)c3)CN(C(=O)c3ccccc3)CCO2)CC1`, the AC50 was 101 µM (active).

Take `CCc1nc(N)nc(N)c1-c1ccc(Cl)cc1`: the molecule was classed as inactive. The same measure, in the same setting: in the case of `CC(N)=O` it was “inactive”.

The term AC50 denotes the midpoint of the concentration-response curve, whichever way the signal moves.

For the origin of these results see PubChem BioAssay (EPA / NIEHS).
